“And” between values parts separate entries of the source, which are not always exact repeats. Identical values can stand only once.
test system: HL-1; test: protection of cardiomyocytes from stress damage, SAR follow-up, cell-based, panel, H9c2 and HL-1, ATP luminescence, set 2 (AID 651871); details: H9c2/HL-1 cardiomyocytes, H2O2 oxidative stress; with H2O2, run 3, at 79 µM (top of the series);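 also: cells exposed to stressor for 2 h before ATP readout; reference of the scale not given here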

| Structure (SMILES) | activity (protection/inhibition) |
| --- | --- |
| CCOC(=O)c1cccc(NC(=O)CNC(=O)c2cc(-c3cc(OC)c(OC)c(OC)c3)nc3ccccc23)c1 | 48.4% |
| COc1ccc2c(c1OC)C(=O)N1c3ccccc3C(=O)N(Cc3cccc(Cl)c3Cl)C21 (centres undefined) | 5.43% and -7.46% and 6.3% |
| COc1ccc2nc(-c3cc(OC)c(OC)c(OC)c3)cc(C(=O)NCC(=O)Nc3ccc(C(C)=O)cc3)c2c1 | 19.5% and 32.9% |
| COc1cc(-c2cc(C(=O)Nc3cccc(C(=O)NCc4ccccc4)c3)c3ccccc3n2)cc(OC)c1OC | 14.7% |

From PubChem BioAssay AID651871 (Sanford-Burnham Center for Chemical Genomics, 2012)
